The campaign covered roughly 360,000 compounds. About 11,000 (3.1%) were called active. Another 2% or so got no clear call; they are omitted. This is one part of a sample in which actives are shown more often than they occur. A number with no mark means an inactive call. No stated cut-off is given here; in the data, active means fluorescence intensity above about 16000; inconclusive means no clear call, values can overlap the other calls; inactive means below that.
Experiment: counter-screen for toxin protease inhibitors: compound fluorescence, primary screen, artefact control for toxin protease inhibitor project, biochemical, multiplex microsphere, HTS (AID 624483)
Conditions: compound autofluorescence counterscreen, microsphere flow cytometry; active compounds read high

| Compound | fluorescence intensity |
| --- | --- |
| Clc1ccc(-c2cccc3nccn23)cc1 | 3770 |
| O=C(NCCO)c1cccc(-c2cccc3nccn23)c1 | 3960 |
| CSc1ccc(CN2CCC2(C)C(=O)NCc2ccccc2Br)cc1 (stereo not drawn) | 3880 |
| CCOC(=O)Cn1c(SC)nc2sc3c(c2c1=O)CC(C)(C)OC3 | 6860 |
| CCOC(=O)N1CCC(NC(=O)CCc2cn(C)c3ccccc23)CC1 | 22900 (active) |
| CC1CN(C(=O)c2ccc([N+](=O)[O-])s2)CC(C)O1 (stereo not drawn) | 6540 |
| Cc1ccc(C(=O)Nc2sc(Cc3ccc4c(c3)OCO4)c(C)c2C(N)=O)cc1 | 5510 |
| CC(=O)c1cc(NC(=O)c2ccccc2)c(=O)oc1/C=C/N(C)C | 24500 (active) |
| c1ccc2c(NC3C4CC5CC(C4)CC3C5)nc(N3CCOCC3)nc2c1 (stereo not drawn) | 4640 |
| N#Cc1c(NCCO)ccc([N+](=O)[O-])c1NCCO | 3950 |
| Cc1nccn1-c1ccc(NC(=O)[C@H]2O[C@@H](n3ccc(=O)[nH]c3=O)[C@H](O)[C@@H]2O)cc1 | 5140 |
| CCCCCc1c(-c2ccc(OC)c(OC)c2)ncn1CCc1ccccc1OC | 6300 |
| Cc1ccc(-n2c(=O)c(C#N)cc3c(=O)n4ccccc4nc32)cc1C | 24200 (active) |
| COc1ccc(CN(Cc2ccco2)S(=O)(=O)c2ccc(S(=O)(=O)N3CCCC3)cc2)cc1 | 23600 (active) |
| COc1ccc(-c2cc(NC(C)=O)c3ncc(-c4cc(OC)c(OC)c(OC)c4)n3c2)cn1 | 2720 |
| COc1ccc(N2CC(C)Cn3c2nc2c3c(=O)n(Cc3ccccc3F)c(=O)n2C)c(OC)c1 (stereo not drawn) | 5760 |
| O=C(NC(=O)N1CCOCC1)c1ccccc1 | 9020 |
| CCn1c2ccccc2c2cc(NC(=S)N3CCOCC3)ccc21 | 2580 |
| C=CCSc1nc(Cc2ccc(Cl)cc2)nc2ccccc12 | 23600 (active) |
| CC1(C)CC(=O)C=C(NC2CC(C)(C)NC(C)(C)C2)C1 | 11500 |

| Compound | fluorescence intensity |
| --- | --- |
| CC(C)(C)C1C/C(=C/c2ccco2)C(=O)/C(=C/c2ccco2)C1 (stereo not drawn) | 3920 |
| O=C(Nc1nc(-c2ccc3c(c2)OCO3)cs1)c1ccncc1 | 23200 (active) |
| O=C(NCc1ccccc1Cl)C1CCN(S(=O)(=O)c2cccc3nonc23)CC1 | 3550 |
| CCNC(=O)C1(C)CCN(C(=O)c2ccccc2)C1 (stereo not drawn) | 3880 |
| Cc1ccc(S(=O)(=O)CCC(=O)OCC(=O)NCCc2ccc(S(N)(=O)=O)cc2)cc1 | 5910 |
| CCCc1ccc(C(O)c2ncc(-c3cccc(OC)c3)[nH]2)cc1 (stereo not drawn) | 3420 |
| CCCc1nc2oc3c(OCC)ncnc3c2c2c1COC(C)(C)C2 | 19200 (active) |
| CCc1ccc(NC(=O)CSc2nc3ccccc3c(=O)n2CCN2CCOCC2)cc1 | 23500 (active) |
| CC(C)Oc1cc(F)ccc1-c1cc(C(=O)Nc2ccc(F)cc2)[nH]n1 | 2820 |
| COc1cccc(C(=O)Nc2cc3c(cc2Br)OCCCO3)c1 | 7110 |
| COc1ccc(C(=O)NC(=S)N2CCCCC2c2cccnc2)cc1OC (stereo not drawn) | 4080 |
| COc1cc(C2C(C(=O)Nc3ccccc3OC)=C(C)Nc3ncnn32)ccc1O (stereo not drawn) | 6420 |
| Cc1ccc(S(=O)(=O)C2(S(=O)(=O)c3ccc(C)cc3)CCCC2)cc1 | 6800 |
| Cc1ccccc1CSc1nnc(-c2ccccn2)n1N | 16200 (active) |
| N#Cc1ccccc1S(=O)(=O)N1CCN(Cc2c(O)ccc3ccccc23)CC1 | 2850 |
| O=C(CN1CCN(Cc2ccccc2)CC1)NC(c1ccccc1)c1ccccc1 | 4580 |
| COC(=O)[C@]12CCCCC=C1N(Cc1ccco1)C(=O)[C@H](CC(=O)NCC1CCCCC1)C2 | 4680 |
| COc1cccc(CNc2nc(NCc3ccccc3OC)nc3ccsc23)c1 | 2990 |
| CCN(CC(=O)NCCc1ccccc1)S(=O)(=O)c1ccccc1 | 5110 |
| CCCOc1ccc(/C(O)=C2/C(=O)C(=O)N(CCN(C)C)C2c2ccc(OC)c(OC)c2)cc1 (stereo not drawn) | 4510 |

| Compound | fluorescence intensity |
| --- | --- |
| O=C(Oc1ccc(-c2nc(-c3ccccn3)no2)cc1)c1ccccc1 | 3190 |
| COC(=O)c1ccc(C(=O)Nc2cc(Cl)ccc2Cl)cc1NC(=O)c1ccccc1C | 23700 (active) |
| Cc1nn(Cc2ccccc2)c(C)c1C(=O)NCCCN1CCCC1=O | 3680 |
| C=CC[C@@H](Cc1ccc(F)cc1)C(=O)OC[C@H]1CCCN1C(=O)[C@H](CC=C)CC(=O)N(CCO)Cc1ccccc1 | 3800 |
| CCN(CC)CC1(O)CCN(C(=O)c2ccc(Cl)c(Cl)c2)CC1 | 4500 |
| CC(=O)Nc1ccc(CNc2nc(NCCN(C)C)nc3cc(-c4ccccc4)sc23)cc1 | 3970 |
| O=C(NC1CCN(C(=S)Nc2ccc(Cl)cc2)CC1)C1CCCCC1 | 3100 |
| Cn1nc(-c2ccc(Cl)cc2)c2cc(C(=O)NCc3ccco3)sc21 | 5560 |
| CCOC1=C2CN(S(=O)(=O)c3ccc(C)cc3)[C@H](c3cccs3)C[C@H]2[C@H]2C(=O)N(c3ccccc3)C(=O)[C@H]2C1 | 6240 |
| CC(C)C(C)NC(=O)COc1ncnc2ccccc12 (stereo not drawn) | 2080 |
| CC1(C(=O)NCc2ccc3c(c2)OCO3)CCN1CCc1ccccc1 (stereo not drawn) | 3940 |
| O=c1c2ccccc2oc2nc3n(c(=O)c12)CCCS3 | 10300 |
| Cc1ccc(NS(=O)(=O)c2c(C)[nH]c(=O)[nH]c2=O)cc1C | 10900 |
| Fc1ccc(/C=N/n2c(COc3ccccc3)n[nH]c2=S)cc1 | 3650 |
| O=S(=O)(NC1CC1)c1ccc2c3c(cccc13)CC2 | 4730 |
| CC1(C)Cc2ccccc2-c2[nH]c(=S)[nH]c(=O)c21 | 4400 |
| Cc1cc(N2CCN(c3ccc(F)cc3)CC2)n2ncnc2n1 | 3960 |
| C=C(Br)Cn1c(CCCC)nc2ccccc21 | 3410 |

Source: PubChem BioAssay AID624483 (NMMLSC, 2012)
